Laboratory results from PubChem BioAssay (NCATS).
Records with an inconclusive call do not appear. Entries that show only a call come without a potency. Values without a mark were called inactive. Active and inactive are the calls of the source. The call rests on the fitted dose curve; in most records, active means well fitted curve in the direction sought with a large enough effect; inconclusive means small, poorly fitted or top-dose-only effect, or another doubt; inactive means no such curve, though single readings can be large; an effect the other way counts as inactive or inconclusive.

Legend:
C33A = experiment: Primary qHTS to identify gynecologic anti-cancer compounds using libraries of approved drugs and bioactive compounds (AID 1345084); settings: Gynecologic cancer cell panel viability, ATPlite luminescence, 48 h; series mostly up to 57.5 µM; further: nearly all actives have a fitted effect of over 55% in size
Procedure, shortened: (§1)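 In this quantitative HTS, cell killing is estimated from loss of ATP-dependent luciferase light. Cells see five compound concentrations over a 48 h exposure.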

CASKI = experiment: as above; settings: Gynecologic cancer cell panel viability, ATPlite luminescence, 48 h; series mostly up to 57.5 µM
Procedure, shortened: as §1

Es-2 = experiment: as above; settings: Gynecologic cancer cell panel viability, ATPlite luminescence, 48 h; series mostly up to 57.5 µM
Procedure, shortened: as §1

HeLa = experiment: as above; settings: Gynecologic cancer cell panel viability, ATPlite luminescence, 48 h; series mostly up to 57.5 µM
Procedure, shortened: as §1

Hek293T = experiment: as above; settings: Gynecologic cancer cell panel viability, ATPlite luminescence, 48 h, control line for the selectivity index; series mostly up to 57.5 µM
Procedure, shortened: as §1

JEG-3 = experiment: as above; settings: Gynecologic cancer cell panel viability, ATPlite luminescence, 48 h; series mostly up to 57.5 µM
Procedure, shortened: as §1

OV90 = experiment: as above; settings: Gynecologic cancer cell panel viability, ATPlite luminescence, 48 h; series mostly up to 57.5 µM
Procedure, shortened: as §1

PA-1 = experiment: as above; settings: Gynecologic cancer cell panel viability, ATPlite luminescence, 48 h; series mostly up to 57.5 µM
Procedure, shortened: as §1

Tov-21-G = experiment: as above; settings: Gynecologic cancer cell panel viability, ATPlite luminescence, 48 h; series mostly up to 57.5 µM
Procedure, shortened: as §1

Tov112D = experiment: as above; settings: Gynecologic cancer cell panel viability, ATPlite luminescence, 48 h; series mostly up to 57.5 µM
Procedure, shortened: as §1

SKOV3 = experiment: as above; settings: Gynecologic cancer cell panel viability, ATPlite luminescence, 48 h; series mostly up to 57.5 µM
Procedure, shortened: as §1

[1] = qHTS assay to identify inhibitors of the type 1 interferon - major histocompatibility complex class I in skeletal muscle: Counter screen cell viability and HiBit confirmation (AID 1347412); settings: iHSKM muscle cells + IFN-b, HiBiT or CellTiter-Glo, 24 h; for activity change, negative = inhibition: Viability, at 45.9 µM (top of the series); on all read-outs here: nearly all actives have a fitted effect of over 60% in size
Procedure, shortened: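 Myoblasts (C25cl48, HLA-B HiBiT) seeded in medium without dexamethasone, IFN-b 4 ng/ml added except unstimulated columns; 1 hr later compounds pinned (12-pt 1:3, top 46 uM final). Incubated 24 hrs, lysed 10 min, luminescence measured.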
Potency means the concentration at half of the fitted maximal effect.

SMILES	Potency (C33A)	Potency (CASKI)	Potency (Es-2)	Potency (HeLa)	Potency (Hek293T)	Potency (JEG-3)	Potency (OV90)	Potency (PA-1)	Potency (Tov-21-G)	Potency (Tov112D)	Potency (SKOV3)	Potency ([1]; HiBiT)	activity change, negative = inhibition [1] [%]
O=C(Nc1cccnc1)c1cc(-c2ccnc(F)c2)ccc1OCc1ccccc1	inactive	inactive	inactive	inactive	inactive	inactive	inactive	inactive	inactive	inactive	–	–	–
Cc1ccc(N2CCN(CCC3NC(=O)c4ccccc43)CC2)cc1C (stereo not given)	inactive	inactive	inactive	inactive	inactive	inactive	inactive	inactive	inactive	inactive	inactive	–	–
Cc1cc(C)c(-n2cc(C)c3c(Cl)nc(C)nc32)c(C)c1	inactive	inactive	inactive	inactive	inactive	inactive	inactive	inactive	inactive	inactive	inactive	–	–
c1cc(NCCc2c[nH]c3ccccc23)cc(Nc2ccncc2)c1	inactive	inactive	inactive	inactive	inactive	inactive	inactive	inactive	inactive	inactive	–	–	–
C[C@@H](O[C@H]1OCCN(Cc2nn(P(=O)(O)O)c(=O)[nH]2)[C@H]1c1ccc(F)cc1)c1cc(C(F)(F)F)cc(C(F)(F)F)c1	inactive	inactive	inactive	inactive	inactive	inactive	inactive	inactive	inactive	inactive	inactive	–	–
O=c1[nH]c2cccc(N3CCN(Cc4ccc(-c5ccccc5)cc4)CC3)c2o1	inactive	inactive	inactive	inactive	inactive	inactive	inactive	inactive	inactive	inactive	inactive	–	–
C=C1CC[C@H]2C(=C)CC[C@H]3C(=C)C(=O)O[C@@H]3[C@@H]12	inactive	inactive	inactive	inactive	inactive	inactive	inactive	inactive	inactive	inactive	inactive	–	–
CN[C@@H]1[C@H](O[C@H]2[C@H](O[C@@H]3[C@@H](O)[C@H](O)[C@@H](N=C(N)N)[C@H](O)[C@H]3N=C(N)N)O[C@@H](C)[C@]2(O)CO)O[C@@H](CO)[C@H](O)[C@H]1O	inactive	inactive	inactive	inactive	inactive	inactive	inactive	inactive	inactive	inactive	inactive	–	–
Cc1ccc(-c2ncccn2)c(C(=O)N2C[C@H](COc3ccc(F)cn3)CC[C@H]2C)c1	inactive	inactive	inactive	inactive	inactive	inactive	inactive	inactive	inactive	inactive	–	–	–
CC(=O)O[C@H]1C[C@@](O)(C(C)C)[C@@H]2[C@@H](OC(=O)c3ccc(O)cc3)CC(C)=CC[C@@]12C	inactive	inactive	inactive	inactive	inactive	inactive	inactive	inactive	inactive	inactive	inactive	–	–
CC1(C)CN(C(=O)c2ccc(-c3cccc4nc(NC(=O)C5CC5)nn34)cc2)C1	inactive	inactive	inactive	inactive	inactive	inactive	inactive	inactive	inactive	inactive	inactive	7.87 µM (active)	3.01
NCC(CNc1nc(Nc2cccc(NC(=O)N3CCCC3)c2)ncc1I)C(=O)c1cccs1 (stereo not given)	inactive	inactive	inactive	inactive	inactive	inactive	inactive	inactive	inactive	inactive	inactive	–	–
O=C1NC(=O)C(c2cnc3ccccn23)=C1c1cn2c3c(cc(F)cc13)CN(C(=O)N1CCCCC1)CC2	inactive	inactive	inactive	inactive	inactive	inactive	inactive	17.8 µM (active)	inactive	inactive	inactive	–	-0.987
CC(C)=CCC[C@](C)(O[C@@H]1O[C@H](CO[C@@H]2OC[C@@H](O)[C@H](O)[C@H]2O)[C@@H](O)[C@H](O)[C@H]1O)[C@H]1CC[C@]2(C)[C@@H]1[C@H](O)C[C@@H]1[C@@]3(C)CC[C@H](O[C@@H]4O[C@H](CO)[C@@H](O)[C@H](O)[C@H]4O)C(C)(C)[C@@H]3CC[C@]12C	inactive	inactive	inactive	inactive	inactive	inactive	inactive	inactive	inactive	inactive	inactive	–	–
Cc1ccc(-c2ncc[nH]2)cc1NC(=O)c1ccc(OCc2ccccn2)cc1	inactive	inactive	inactive	inactive	inactive	inactive	inactive	inactive	inactive	inactive	inactive	–	–
